# In the library only some 6.1% were active in any assay of this set; here they are far more common.
# HepG2 viability: qHTS for Inhibitors of TGF-b: Cytotox Counterscreen. actives 0.76% (n = 410,000). AID 588856, 2011. Potency, µM (top dose mostly 46.1 µM), inactives show top-dose activity change, negative = cytotoxicity, actives largely listed as cytotoxic. HepG2 CAGA-GFP viability, ATP luminescence, 18 h
#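 HepG2 CAGA-GFP cells (1000/well, DMEM with 1% FBS) received compound, then TGF-beta at 500 pg/mL final, and were incubated 18 hours at 37 degrees C. Viability was read by CellTiter-Glo luminescence. Media-only wells were set as complete cell-killing and DMSO as no toxicity.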
# ATXN2 expr inh: Primary qHTS for Inhibitors of ATXN expression; HEK-293 ATXN2-luciferase reporter, luminescence, 24 h; Potency, µM (top dose mostly 57 µM), without a hit: at the top dose activity change, negative = inhibition, hits mostly inhibitors; actives 0.72% (n = 360,000); further: on the % scale 0 is the no-effect control and ±100 the full control effect; nearly all actives have a fitted effect of over 55% in size
#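 qHTS (up to 57 uM final) was run with 24 h compound exposure of reporter cells at 37 °C. Each well was multiplexed: SteadyGlo luminescence measured ATXN2-luciferase expression after a fluorogenic Gly-Phe-AFC viability readout (25 uM final).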
# Gal4-VP16 FLuc: VP16 counterscreen qHTS for inhibitors of ROR gamma transcriptional activity. Drosophila S2 Gal4-VP16 UAS-luciferase, luminescence, 20 h. Potency, µM (doses to about 53.6 µM), for inactives: top-dose activity, negative = inhibition, hits mostly inhibitors. actives 3.5% (n = 310,000);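 further: Gal4-VP16 expression switched on by copper sulfate through the metallothionein promoter; on the % scale 0 is the no-effect control and ±100 the full control effect; nearly all actives have a fitted effect of over 50% in size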
# RORg inh: qHTS for inhibitors of ROR gamma transcriptional activity; Nuclear receptor ROR-gamma (Mus musculus), P51450; Drosophila S2 Gal4-RORgamma UAS-luciferase reporter, 20 h; Potency, µM (doses to about 53.6 µM), for inactives: top-dose activity change, negative = inhibition, usual class: inhibitors; actives 5.4% (n = 310,000); AID 2551, 2010; further: on the % scale 0 is the no-effect control and ±100 the full control effect; nearly all actives have a fitted effect of over 60% in size
# Target sequence (P51450 whole entry, looked up, the tested form may be a part): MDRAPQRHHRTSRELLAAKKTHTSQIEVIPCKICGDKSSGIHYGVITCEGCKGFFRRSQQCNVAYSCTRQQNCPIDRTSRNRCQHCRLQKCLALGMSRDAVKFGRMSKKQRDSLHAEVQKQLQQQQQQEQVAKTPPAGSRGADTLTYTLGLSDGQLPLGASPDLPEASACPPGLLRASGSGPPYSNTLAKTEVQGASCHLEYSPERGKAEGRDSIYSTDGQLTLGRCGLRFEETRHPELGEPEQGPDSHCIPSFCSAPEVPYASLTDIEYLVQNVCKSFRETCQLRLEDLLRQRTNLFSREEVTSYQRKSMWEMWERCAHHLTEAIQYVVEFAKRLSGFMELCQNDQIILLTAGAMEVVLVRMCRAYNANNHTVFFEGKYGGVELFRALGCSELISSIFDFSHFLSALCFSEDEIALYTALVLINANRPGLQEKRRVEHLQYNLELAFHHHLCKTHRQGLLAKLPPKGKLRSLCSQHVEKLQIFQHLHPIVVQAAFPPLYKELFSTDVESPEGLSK
#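 In this cell-based reporter format, copper sulfate (700 uM final) drives Gal4–ROR gamma fusion expression from a metallothionein promoter in Drosophila Schneider cells; compounds preincubated 1 hr, reporter read after 20 hr at ambient temperature.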
# S2 tox: Viability Counterscreen for Primary qHTS for Inhibitors of ATXN expression; S2 cells (HEK-293 line with an ATXN2-luciferase reporter) viability, CellTiter-Fluor protease fluorescence, 24 h; Potency, µM (doses to about 56.7 µM), most hits filed as cytotoxic; actives 0.49% (n = 400,000); AID 651635, 2014; further: nearly all actives have a fitted effect of over 40% in size
# TGFb inhibitor: qHTS for Inhibitors of TGF-b | actives 1.2% (n = 410,000) | HepG2 CAGA-GFP TGF-b/SMAD3 reporter, GFP fluorescence, 18 h; TGF-beta stimulated, 500 pg/mL final | Potency, µM (series often up to 46.1 µM), inactives show top-dose activity, negative = inhibition, most hits filed as inhibitors | AID 588855, 2011; further: on the % scale 0 is the no-effect control and ±100 the full control effect; nearly all actives have a fitted effect of over 65% in size
#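 Inhibition was scored as loss of TGF-beta-induced (500 pg/mL final, 18 hours, 37 degrees C) GFP in HEPG2 cells carrying a CAGA-GFP reporter, in DMEM with 1% FBS. Well GFP was summed per cell; Activity was normalised to unstimulated and stimulated DMSO wells, then concentration-response fitting.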
# * marks the source's active call; other numbers are inactive results; i = inactive; ? = inconclusive; / = no result given; [ ] = another dose, or the depositor's remark. The call rests on the fitted dose curve; in most records, active means well fitted curve in the direction sought with a large enough effect; inconclusive means small, poorly fitted or top-dose-only effect, or another doubt; inactive means no such curve, though single readings can be large; an effect the other way counts as inactive or inconclusive. Potency means the concentration at half of the fitted maximal effect.
SMILES,HepG2 viability,ATXN2 expr inh,Gal4-VP16 FLuc,RORg inh,S2 tox,TGFb inhibitor
O=C1C=CC(=O)C(C2=C3C(=O)N(CCc4ccccc4)CC(=O)N3CCC2)=C1,-13%,?,7.9µM*,?,?,?
CCN1CCN(c2c(/C=C3\SC(=S)N(Cc4ccco4)C3=O)c(C)c(C#N)c(=O)n2C)CC1,-4%,-11%,?,7.1µM*,i,122%
COCCn1c2c([n+](Cc3cnccn3)c1C)C(=O)c1ccccc1C2=O,/,0.054µM*,/,/,/,/
CC(C)C[C@H](N)C(=O)N[C@H](C(=O)N[C@@H](CCCN=C(N)N)C(=O)N[C@H](CS)C(=O)NCC(=O)N[C@@H](CCCCN)C(=O)N[C@@H](Cc1cnc[nH]1)C(=O)N[C@@H](CO)C(=O)N[C@@H](CCCN=C(N)N)C(=O)O)C(C)C,/,/,-1%,3%,/,/
COc1ccc(C)cc1Nc1n[n+](-c2ccccc2)c(-c2ccc(N(C)C)cc2)s1,-41%,?,5.6µM*,11µM*,?,-17%
CCOc1ccc(C(C)NC(=S)NC2CCCCC2)cc1 (centres undefined),-17%,?,10µM*,3.2µM*,?,-33%
O=C(CN1C=NS(=O)(=O)c2ccc(C(F)(F)F)cc21)Nc1cccc(C(F)(F)F)c1,-32%,-6%,/,/,i,0%
Cc1ccc2nc3sc(C(=O)N4CCOCC4)c(N)c3cc2c1,-19%,2.5µM*,?,?,i,-14%
COc1ccc(-c2cc(-c3nc4ccccn4c3NCc3ccccc3)ccc2OC)cc1,-15%,4µM*,/,/,7.9µM*,?
COCCn1c(=S)[nH]c2cc(C(=O)NCCc3ccccc3)ccc2c1=O,-3%,0%,2%,-11%,i,1%
CC[C@H](CC[C@@H](C)[C@H]1CC[C@H]2[C@@H]3CC=C4C[C@@H](O)CC[C@]4(C)[C@@H]3CC[C@]12C)C(C)C,/,-9%,/,/,/,/
c1ccc(CCSc2nccn2-c2ccccc2)cc1,0%,72%,-6%,10µM*,i,3%
COc1cccc(Cn2c(=O)c(-c3cn(C)c4ccccc34)nc3cnc(N4CCOCC4)nc32)c1,/,/,2%,6%,/,/
NC(=O)NC(Cc1ccccc1)C(=O)NCC1(N2CCCCC2)CCCCC1 (centres undefined),3.5µM*,2%,-2%,-27%,i,-3%
Cc1ccc(NC(=S)NC(C)(C)C)c([N+](=O)[O-])c1,16%,9%,7.9µM*,3.2µM*,i,19%
Cc1ccc(C)c(-c2nnc(NC(=O)Cc3ccccc3)o2)c1,12%,/,1.1µM*,1µM*,i,?
O=c1[nH]c(Cc2ccccc2)nc2scc(-c3ccccc3)c12,-26%,4%,9%,?,i,-3%
CC(=O)Oc1cccc(N2C(=O)c3cccc4c([N+](=O)[O-])ccc(c34)C2=O)c1,-14%,/,5.6µM*,8.9µM*,?,-7%
CCOc1ccc(NC(=O)NCCCN2CCN(c3ccc(OC)cc3)CC2)cc1,6%,-7%,/,/,i,-13%
CCc1ccc(NC(=O)CC2C(=O)N(c3cccc(OC)c3)C(=O)N2Cc2ccc(F)cc2)cc1 (centres undefined),-25%,/,/,/,/,?
CCN(CC)CC(C)CNC(=O)c1cc(-c2ccc(Br)s2)nc2ccccc12 (centres undefined),-32%,28µM*,/,/,/,?
c1ccc2c(c1)CCN(c1ncnc3c1[nH]c1ccccc13)C2,-61%,?,6.3µM*,13µM*,?,?
C[C@@H]1CN(Cc2ccc3c(c2)CN(Cc2coc4ccccc4c2=O)CCO3)C[C@H](C)O1,/,/,/,/,i,/
CC(C)=NOC[C@@H](C)[C@H](OCc1ccccc1)C(C)C,/,/,1%[10 µM],17%[10 µM],/,/
CCOc1ccc(Nc2ccnc3cc(Cl)ccc23)cc1,-25%,-29%,0%,19%,i,-16%
SMILES,HepG2 viability,ATXN2 expr inh,Gal4-VP16 FLuc,RORg inh,S2 tox,TGFb inhibitor
CCCCc1nn2c(=O)cc(COC(=O)c3ccc(NC(=O)c4cccs4)cc3)nc2s1,-25%,/,/,/,/,-12%
COc1ccc(NC(=S)Nc2ccccc2)cc1,-18%,-9%,?,?,?,-4%
CCn1nc(-c2ccccc2)c(-c2ccccc2)c(C(=O)Nc2nc(C)c(C(=O)N(C)C)s2)c1=O,-23%,/,/,/,/,0%
Cc1ccc(NC(=O)C2CCC(CNS(=O)(=O)c3ccc4c(c3)CCCC(=O)N4)CC2)cc1F (centres undefined),-31%,-25%,/,/,i,-19%
C=CCNC(=O)c1ccc(-c2cccc([N+](=O)[O-])c2)o1,10%,23%,-1%,9%,i,0%
Oc1ccccc1/C=N/NC(=S)NC1CC2CCC1C2 (centres undefined),-55%,8%,10µM*,6.3µM*,?,?
Cc1ccc(Nc2nc(C)c(NC(=O)c3ccc(C)cc3)c(Nc3ccc(C)cc3)n2)cc1,-18%,?,/,/,i,14µM*
COC(=O)[C@@H]1CCCN1Cc1ccc2c(c1)CN(Cc1cccc(Cl)c1)CCO2,/,/,/,/,i,/
COc1ccc(/C=N/NC(=O)c2cccc([N+](=O)[O-])c2)cc1O,-2%,19%,?,-21%,i,-27%
CC1(C)C(=O)N(CC(=O)Nc2ccc(Br)cc2F)c2ccccc21,-2%,-11%,/,/,i,-26%
O=C(CCl)N(C1CCCC1)C1CCS(=O)(=O)C1 (centres undefined),-43%,?,16µM*,?,?,?
COC(=O)C1CCN(C(=O)C2CCN(C(=O)[C@@H](NS(=O)(=O)c3ccc(C)cc3)C(C)C)CC2)CC1,-23%,-5%,?,1.1µM*,i,-3%
NC(Cc1ccc(Cl)cc1)c1csc(NC(=O)Nc2ccccc2)n1 (centres undefined),16µM*,?,/,/,?,16µM*
C/C(=N\Nc1nc(N2CCCCCC2)nc(N2CCCCCC2)n1)c1ccccc1,-7%,/,-16%,3.2µM*,i,0%
COc1ccc(C(=O)c2sc(Nc3ccccc3F)nc2N)cc1,5%,/,-5%,-17%,?,-21%
CCn1cc(C(=O)NC(=S)Nc2ccccc2Br)cn1,-5%,3%,10µM*,7.1µM*,i,-4%
O=S(=O)(Nc1ccc(O)c2ncccc12)c1ccccc1F,-20%,39%,/,/,i,-21%
CCOC(=O)C1=C(C)NC(=O)NC1/C=C\c1ccccc1 (centres undefined),6%,-6%,-11%,1%,?,9%
CN1CCN(C(=S)NC(=O)/C=C/c2ccccc2Cl)CC1,2%,36%,?,2.5µM*,i,0%
